Growth data for 40 compounds are collected here from PubChem BioAssay (NCI).

Compounds without any hit were thinned out: in the full panel of roughly 83,000, 20% have a hit.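 Plates (96-well) were seeded with cells, treated with compound at one concentration, and incubated for 48 hours before percent growth was determined.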 Calls of active or inactive are those of the source.

The test relates to M14 melanoma. Nature of the test: NCI-60 one-dose screen, 48 h (100 = growth as untreated, 0 = no growth, -100 = all killed). The conditions noted are these: 10 µM unless noted. The protocol: Growth inhibition of the M14 human tumor cell line is measured as a screen for anti-cancer activity. Cells are grown in 96 well plates and exposed to the test compound for 48 hours. Compounds are tested at a single concentration, which is 10^-5 M for most compounds. The reported endpoint is percent growth (GI% or GIPRCNT), where numbers from 0 - 100% represent growth inhibition, and numbers from -100% - 0 represent cell death. For example, a value of 40 represents 60% growth inhibition. A value of 0 means no net growth occurred over the course of the experiment. A value of -40 indicates 40% of cells at the beginning of the experiment died by the end of the experiment. A value of -100 means all cells are dead at the end of the experiment.
NCI-60 Human Tumor Cell Lines Screen was performed using the standard one-dose NCI protocol, which is described in more detail at https://dtp.cancer.gov/discovery_development/nci-60/default.htm.
Compounds with GIPRCNT values below 10 were considered active. Activity score was based on GIPRCNT using the following formula: […]
Score is 0 for GIPRCNT values of 100 or above, 50 for GIPRCNT values of 0, and 100 for GIPRCNT values of -100.
Regarding `COCCNC(C(=O)c1ccccc1)c1ccccc1` (stereo not given), the growth was 100% (inactive). The same measure for `O=C(COc1ccc(Cl)cc1Cl)N1N=C(c2ccc(Cl)cc2Cl)CC1(O)c1cc(F)c(Cl)cc1Cl` (stereo not given): 94.1% (inactive). The same measure for `O=[N+]([O-])c1cccc(C2c3ccccc3Oc3ccccc32)c1`: 110% (inactive); for `COc1ccc(C2CC(c3cc(Cl)c(C)cc3OC)=NN2c2ccc(S(N)(=O)=O)cc2)cc1OC` (stereo not given): 81.8% (inactive); for `COc1cc(C(=O)N2CCN(C(=O)c3cc(OC)c(OCc4ccccc4)cc3N)CC2)c(N)cc1OCc1ccccc1`: 111% (inactive).

For the compound `COC1OCC(OS(=O)(=O)c2ccc(C)cc2)C(OC(=O)c2ccccc2)C1OC(=O)c1ccccc1` (stereo not given), the growth was 34.3% (inactive). As for `Cc1ccc[n+](CC(=O)c2cccc3ccccc23)c1`, the growth is 98.3% (inactive). The same measure for `CCN(CC)CCNCC(O)Cc1ccc(OC)cc1` (stereo not given): 104% (inactive). As for `O=C(C[n+]1ccccc1Cl)c1ccc2c(c1)CCCC2`, the growth is 86.2% (inactive). In the case of `COc1ccc(-c2nnc(SCC(=O)Nc3ccc(C(=O)/C=C/c4ccccc4)cc3)o2)cc1OC` it was 105% (inactive); in that of `Cc1cc(NC(=O)c2cccc(C(F)(F)F)c2)ccc1-n1ccc2c(NC(=O)c3ccccc3)nccc21`, 96.8% (inactive). For the compound `CCn1c(SC)nnc1-c1cc2c([nH]c3ccccc32)c(-c2cccc(O)c2)n1`, the growth was 10.8% (inactive).

With `O=C(Nc1ccc(-n2cc(-c3ccncc3)c(-c3ccc(O)c(Cl)c3)n2)cc1)Nc1ccc(Cl)c(C(F)(F)F)c1`, the growth was 7.1% (active). The same measure for `COc1cc(-c2nc(SCC(=O)Nc3ccc(C(C)=O)cc3)[nH]c(=O)c2C#N)cc(OC)c1OC`: 5.17% (active); for `Nc1nccc2c1ccn2-c1ccc(NC(=O)Nc2cccc(C(F)(F)F)c2)cc1`: 91.5% (inactive); for `S=C=NP1(N=C=S)=NP(N=C=S)(N=C=S)=NP(N=C=S)(N=C=S)=NP(N=C=S)(N=C=S)=N1` (stereo not given): 93.4% (inactive). Consider `NC(N)=N/N=C/c1ccc([N+](=O)[O-])cc1`, for which the growth is 105% (inactive).

Take `FC(F)(F)c1cn(CCN2CCOCC2)c2ncnc(Cl)c12`: the growth is 38% (inactive).

As for `COc1cc2ncnc(Oc3ccc(NC(=O)Nc4ccc(CN5CCOCC5)c(C(F)(F)F)c4)c4ccccc34)c2cc1OC`, the growth was 20.4% (inactive). In the case of `COc1ccc(Cl)cc1NC(=O)c1cc2c([nH]1)-c1nc(N)sc1CCC2` it was 97.6% (inactive); in that of `COc1ccc2c(c1)nnc1c3cccnc3[nH]c21`, 4.79% (active). The same measure for `O=C1C(Cl)=C(Nc2cccc3cc4ccccc4nc23)C(=O)c2ccccc21`: 56.4% (inactive); for `O=S(=O)(O)c1ccc(F)cc1`: 98.1% (inactive). Consider `CCCCCCCC(=O)SCC/C=C/[C@@H]1CC(=O)NCc2nc(cs2)C2=N[C@@](C)(CS2)C(=O)N[C@@H](C(C)C)C(=O)N1`, for which the growth was 15.5% (inactive). In the case of `Fc1ccc(/C=N/n2c(-c3cc(Cl)cc(Cl)c3Cl)nn(CNc3ccc(Cl)nn3)c2=S)cc1` it was 85.6% (inactive).

For the compound `Cc1ccccc1C[P+](c1ccccc1)(c1ccccc1)c1ccccc1`, the growth was 29.2% (inactive). In the case of `CCOC(=O)c1cnc2c(OC)ccc(OC)c2c1Cl`, the growth is 106% (inactive). The same measure for `COc1cccc(-c2nc3sccn3c2-c2ccnc(NCCNC(=O)Nc3cccc(C(F)(F)F)c3)n2)c1`: 39.2% (inactive); for `CN1CCN(Cn2nc(-c3cc(Cl)cc(Cl)c3Cl)n(/N=C/c3ccc(Cl)cc3)c2=S)CC1`: 96% (inactive). On to `CC/C(=C(\CC)c1ccc(OCCN(CC)CC)cc1)c1ccc(OCCN(CC)CC)cc1`, for which the growth was -0.0375% (active). On to `CC(=O)Nc1ccc(OC(=O)c2ccccc2O)cc1`, for which the growth is 109% (inactive). With `COc1ccc(NC(=O)COCCOCCNC[C@@H]2C(=O)O[C@H]3[C@H]2CC/C(COC(=O)OC/C2=C/CC[C@@]4(C)O[C@H]4[C@H]4OC(=O)[C@@H](CN(C)C)[C@@H]4CC2)=C\CC[C@@]2(C)O[C@@H]32)c(O)c1C(N)=O`, the growth is 53.9% (inactive). Consider `COC(=O)c1oc2c(C(C)=O)c(OCCCN(C)C)ccc2c1C`, for which the growth was 123% (inactive). The same measure for `COc1cc(C(=O)C[n+]2ccccc2)ccc1OC(C)=O`: 94.9% (inactive); for `C=C1C(=O)O[C@H]2[C@H]1CC/C(C(=O)Nc1ccc(OC)c(C(N)=O)c1O)=C\CC[C@@]1(C)O[C@@H]21`: 55.8% (inactive). The same measure for `Nc1ncnc2c1c(-c1ccc(Oc3ccccc3)cc1)nn2C[C@H]1SSC[C@@H]1O`: -90% (active); for `CCOC(=O)c1[nH]c(-c2ccc(Cl)cc2)cc1-c1cccnc1`: 14.3% (inactive); for `O=[N+]([O-])c1ccc(NS(=O)(=O)c2cc(Cl)ccc2Cl)c2ccccc12`: 45.4% (inactive). With `CN1C(=O)C2(SCC(C(=O)NCC(=O)OC(C)(C)C)N2C(=O)C2CCCCC2)c2ccccc21` (stereo not given), the growth was 100% (inactive). In the case of `O=C(Cn1c2ccccc2c2ccncc21)N/N=C/c1c[nH]c2ccccc12` it was 68.2% (inactive).
